Compound activity deposited in PubChem BioAssay by National Center for Advancing Translational Sciences (NCATS).
Most compounds without a hit are left out; they make up all but 7.4% or so of the library.
FLuc modulator: firefly luciferase modulation, counter-screen for miR-21 project. P08659. 360,000 tested, 6.9% active. purified FLuc, Km substrates, luminescence inhibition. Potency, µM (highest dose often 57.5 µM), for inactives: top-dose activity change, negative = inhibition, most hits filed as inhibitors;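 further: plate controls were vehicle for no effect and reference inhibitor for full effect; nearly all actives have a fitted effect of over 55% in size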
Target sequence (P08659 whole entry, looked up): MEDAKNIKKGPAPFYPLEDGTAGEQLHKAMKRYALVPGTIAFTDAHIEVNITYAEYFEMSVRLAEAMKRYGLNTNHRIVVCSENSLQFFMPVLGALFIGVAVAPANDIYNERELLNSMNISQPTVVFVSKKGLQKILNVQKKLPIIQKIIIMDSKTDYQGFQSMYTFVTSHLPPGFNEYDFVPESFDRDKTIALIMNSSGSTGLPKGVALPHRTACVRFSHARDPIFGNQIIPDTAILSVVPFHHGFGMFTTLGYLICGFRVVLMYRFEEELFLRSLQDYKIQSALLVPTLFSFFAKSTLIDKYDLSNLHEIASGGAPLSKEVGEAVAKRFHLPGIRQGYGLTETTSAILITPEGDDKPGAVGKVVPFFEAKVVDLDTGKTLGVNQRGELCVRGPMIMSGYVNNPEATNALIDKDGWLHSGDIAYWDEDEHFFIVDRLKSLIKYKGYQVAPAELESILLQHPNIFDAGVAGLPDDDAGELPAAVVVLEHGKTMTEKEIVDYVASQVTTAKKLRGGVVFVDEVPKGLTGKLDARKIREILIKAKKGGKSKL
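Purified P. pyralis luciferase (10nM final) with 10uM D-luciferin and 10uM ATP (Km levels) in 50mM Tris acetate pH 7.5, 10mM Mg acetate, 0.01% Tween-20, 0.05% BSA; qHTS 6-point titration, ~60 µM downward; luminescence read.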
NPC1 prom act: NPC1 promoter activation. Huh7 NPC1 promoter luciferase reporter, 24 h. Potency, µM (series often up to 9.22 µM), without a hit: at the top dose activation, hits mostly activators. 320,000 tested, 2.4% active; further: % of control where 0% means no effect; nearly all actives have a fitted effect of over 60% in size
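In 1536-well qHTS, Huh7 cells harboring an NPC1 promoter–luciferase construct received compound for 24 h; activation was quantified by luminescence following luciferase reagent addition.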
Luc counter: blocks Kinase-Glo luciferase, a counter-screen artifact. Q27757. Kinase-Glo luciferase, ATP luminescence, 8 min. Potency, µM (titrated, usually from 38.3 µM), for the others: top-dose activity change, negative = inhibition, hits mostly inhibitors. 200,000 tested, 0.28% active; further: on the % scale 0 is the no-effect control and ±100 the full control effect; nearly all actives have a fitted effect of over 60% in size
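Substrate mix (final 50 mM imidazole pH 7.2, 50 mM KCl, 7 mM MgCl2, 10 uM ATP, 0.01% Tween 20, 0.05% BSA) plus pin-tool compound, then Kinase-Glo detection mix; 8 min ambient, luminescence read.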
SMN2 splice up: SMN2 splice variant enhancement; HEK293 SMN2-luciferase splicing reporter, luminescence, 30-36 h; Potency, µM (titrated, usually from 46.1 µM), for the others: at the highest dose activity change, positive = activation, most hits filed as activators; 210,000 tested, 2.8% active; further: % of control where 0% means no effect; nearly all actives have a fitted effect of over 55% in size
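HEK293 cells carry an SMN2 […]–luciferase reporter in which exon 7 inclusion puts luciferase in frame. Cells were plated 10-12 h before compound addition, then incubated 30-36 h at 37C. ONE-Glo luminescence was read; sodium butyrate at 4.5 mM final served as control.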
ELG1 genotox: genotoxicity induction in ELG1-luciferase HEK293T cells; HEK293T ELG1-luciferase reporter, luminescence, 16 h; Potency, µM (series often up to 46 µM), inactives show at the top dose activity change, positive = activation, usual class: activators; 330,000 tested, 1.3% active; further: % of control where 0% means no effect; nearly all actives have a fitted effect of over 60% in size
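HEK293T cells expressing luciferase-tagged ELG1 were treated with compound or DMSO for 16 hr at 37°C. Luciferase activity was then read after 30 min with ONE-Glo at room temperature; rising signal flags genetic stress.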
Rab9 promoter act: activates the Rab9 promoter | 320,000 tested, 2.8% active | Potency, µM (doses to about 9.22 µM), for inactives: at the highest dose activation, negative = inhibition, most hits filed as activators | AID 485297 | Huh7 Rab9 promoter-luciferase reporter, luminescence, 24 h; further: % of control where 0% means no effect; nearly all actives have a fitted effect of over 60% in size
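Huh7 reporter line, Rab9 promoter upstream of luciferase. Compound exposure 24 h at 37 °C in reduced-serum medium with 10% FBS. Read-out: luminescence.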
Active calls of the source: *; ? = inconclusive; / = no result shown; [ ] = another dose, or the depositor's remark. The call rests on the fitted dose curve; in most records, active means well fitted curve in the direction sought with a large enough effect; inconclusive means small, poorly fitted or top-dose-only effect, or another doubt; inactive means no such curve, though single readings can be large; an effect the other way counts as inactive or inconclusive. Potency means the concentration at half of the fitted maximal effect.

SMILES	FLuc modulator	NPC1 prom act	Luc counter	SMN2 splice up	ELG1 genotox	Rab9 promoter act
CCc1cccc(CC)c1NC(=O)COC(=O)c1ccc(F)c(S(=O)(=O)N(CC)CC)c1	-7.6%	-1.0%	2.6%	9.9%	-0.4%	0.1%
CCn1c(=NC(=O)c2ccc3c(c2)OCCO3)sc2c(C)ccc(OC)c21	1.9µM*	/	/	/	/	/
Cc1cccc(OCCCOc2cccc3cccnc23)c1C	?	-3.4%	0.3%	-20.6%	-0.6%	4.6%
Clc1ccccc1/C=C/c1nc(-c2cccnc2)no1	1.69µM*	1.26µM*	/	/	?	0.631µM*
O=C1C2CC=CCC2C(=O)N1Cc1nnc(-c2ccc(Cl)cc2)o1 (stereo not drawn)	19µM*	12.3%	0.6%	23.6%	?	?
c1ccc(CSc2ncn(-c3ccccc3)n2)cc1	4.78µM*	3.16µM*	-3.9%	14.1µM*	4.11µM*	2.24µM*
CC(=O)c1ccc(OCc2cc(C(=O)N(C)Cc3cc(C)no3)no2)cc1	?	16.5%	/	/	11.9%	22.6%
Cc1onc(-c2ccccc2)c1C(=O)NN1CCOCC1	/	/	/	/	-2.8%	/
CCn1c(CNc2cccc(C(F)(F)F)c2)n[nH]c1=S	-6.6%	-2.1%	-1.0%	/	-0.8%	-3.3%
Cn1/c(=N/N=C/c2ccc(Cl)c([N+](=O)[O-])c2)sc2ccccc21	?	?	-0.1%	13.7%	0.4%	13.0%
COc1ccc(/C=C\C(=O)c2c(O)ccc3c(C)cc(=O)oc23)cc1OC	2.7%	-9.8%	-5.1%	-46.3%	-16.5%	?
Oc1ccc(N=Nc2ccc3c(c2)OCO3)c2ccccc12	7.57µM*	?	/	/	5.17µM*	3.16µM*
Cc1c(C(=O)Nc2cccc([N+](=O)[O-])c2)cnn1-c1ccccc1	9.53µM*	2.82µM*	/	/	?	2.51µM*
COc1cccc(/C=N/NC(=O)CNC(=O)C(c2ccccc2)c2ccccc2)c1O	4.78µM*	-35.9%	/	/	?	-6.7%
FC(F)Oc1ccc(-c2csc(NNC3=NCCCCC3)n2)cc1	?	0.6%	1.6%	-14.3%	4.5%	-5.5%
O=C1C2CC=CCC2C(=O)N1Cc1ccccc1 (stereo not drawn)	2.8%	-3.5%	5.4%	-18.1%	-0.4%	-0.3%
CCCCC(=O)Nc1sc2c(c1C(N)=O)CCC2	21.3µM*	21.0%	-2.9%	?	?	?
Cc1ccc2nc(-c3cccc(NC(=O)c4cccc5c(Cl)cccc45)c3)oc2c1	2.39µM*	/	/	11.3%	/	/
Cc1ccc2[nH]c(=O)c(CN(C(=O)c3cccs3)c3ccccc3)cc2c1	7.3%	1.2%	9.1%	25.1%	-2.5%	-2.7%
COc1ccc2cc3cc(C(=O)NC4CC4)sc3nc2c1	0.675µM*	0.447µM*	/	/	?	0.316µM*
Cc1cc2nc(-c3ccccc3)cc(=O)n2[nH]1	6.75µM*	?	/	/	10.7%	?
OC(COc1ccccc1)CN1CCOCC1 (stereo not drawn)	11.6%	-5.9%	2.7%	13.9%	1.3%	6.6%
C=C(C)C1Cc2cc3ccc(=O)oc3cc2O1 (stereo not drawn)	13.5µM*	13.8%	-2.2%	-11.4%[1.84 µM]	?	?
Cc1nnc(NC(=O)c2csc3c2CCCC3)s1	?	16.9%	0.9%	22.3%	?	18.3%
Nc1nc2cc3ccccc3cc2[nH]c1=O	-9.8%	-3.8%	/	/	7.1%	10.4%
SMILES	FLuc modulator	NPC1 prom act	Luc counter	SMN2 splice up	ELG1 genotox	Rab9 promoter act
COc1ccc(C(=O)OCC(=O)Nc2ccc(Cl)cn2)cc1	-0.8%	-1.1%	-2.1%	/	0.4%	4.9%
COc1cc(/C=C2\SC(=Nc3ccccc3OC)NC2=O)ccc1O	?	-23.6%	/	/	0.4%	-0.4%
c1ccc(-c2nnc(-c3ccccc3)nn2)cc1	0.379µM*	3.16µM*	/	/	?	1.26µM*
CC(C)(C)C1CCc2c(sc3nc(SCC(=O)O)nc(N)c23)C1 (stereo not drawn)	2.39µM*	17.7%	/	/	?	10.9%
C/C(=N\NC(=O)c1ccn(C)n1)c1cccc(NC(=O)c2ccc(C)s2)c1	3.01µM*	?	-1.9%	?	8.1%	29.6%
CNc1nnc(SCC(=O)N2c3ccccc3NC(=O)CC2C)s1 (stereo not drawn)	-1.4%	-0.5%	/	/	1.6%	-2.1%
O=C(COc1ccc2c(c1)OCO2)Nc1ccccc1F	6.01µM*	?	?	5.7%	?	?
Clc1ccccc1OCCCOc1cccc2cccnc12	7.57µM*	?	/	/	?	?
COc1ccc2nc(NC(=O)CSc3nnc(C)s3)sc2c1	?	2.51µM*	-0.3%	26.2%	20.6µM*	?
Oc1csc(Cc2nc(-c3ccc4ccccc4c3)cs2)n1	?	?	-7.7%	?	?	2.82µM*
CC(OC(=O)/C=C/c1ccc2ccccc2n1)C(=O)NCc1ccccc1 (stereo not drawn)	9.53µM*	-6.4%	/	/	-2.8%	-2.9%
COc1ccc(/C(N)=N/OC(=O)c2ccc(C)c([N+](=O)[O-])c2)cc1	19µM*	20.3%	1.0%	-2.4%	?	21.3%
COCCN(C(=O)COC(=O)CCOc1ccccc1C)c1c(N)n(Cc2ccccc2)c(=O)[nH]c1=O	5.3%	2.0%	/	/	1.7%	0.5%
Cc1ccc(C(=O)N/N=C\c2cc3c(cc2Br)OCO3)cn1	1.8%	-6.7%	/	/	?	-5.9%
Nc1cc(S(=O)(=O)N2CCOCC2)ccc1N1CCCCC1	/	/	/	/	1.0%	/
CCCc1c(C(=O)N/N=C/c2sccc2C)nnn1-c1nonc1N	3.6%	2.0%	/	/	1.8%	-4.2%
O=c1cc(-c2ccc(O)cc2)oc2c1ccc1ccccc12	-11.9%	3.7%	/	/	?	11.3%
O=C(CCNC(=O)c1ccc(Cl)cc1)Nc1ccc(S(=O)(=O)N2CCCCC2)cc1	1.8%	-4.1%	/	/	-6.1%	-5.6%
CC(Cc1cccs1)NC(=O)Nc1ccccc1 (stereo not drawn)	?	20.1%	0.2%	-11.5%	5.6%	19.1%
COc1cc(/C=C(/C#N)c2nc3ccccc3[nH]2)ccc1OCC(=O)Nc1ccccc1C	4.3%	-3.5%	-8.9%	-9.8%	?	-5.4%
CCC(=O)Nc1ccc(NC(=O)C23CC4CC(CC(C4)C2)C3)cn1	-15.1%	23.2%	-4.1%	?	?	21.4%
O=C(COC(=O)c1ccccc1Cl)NCCC1=CCCCC1	16.9µM*	2.9%	-1.5%	7.3%	15.5%	16.0%
CN(C)c1ccc(Nc2ccc([N+](=O)[O-])cn2)cc1	?	3.55µM*	/	/	?	?
Cc1cccc(CCNc2nc3ccc(C)cc3n3cnnc23)c1	16.9µM*	?	/	/	?	13.8%[1.84 µM]
NC(=O)C1=NOC(CNc2ncc(C(F)(F)F)cc2Cl)C1 (stereo not drawn)	?	20.5%	7.8%	9.3%	23.1µM*	?
Cc1nc(SCC(=O)N(C)C2(C#N)CCCCC2)c2ccccc2n1	23.9µM*	-0.2%	/	/	-6.0%	-8.0%
O=C(Nc1ccc2c(c1)OCO2)c1ccc(Br)o1	23.9µM*	2.51µM*	-28.9%	11.2µM*	18.4µM*	2.82µM*
